# About 83,000 compounds went through this panel and 20% of them were active in at least one assay; those are over-represented in the sample as a whole.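 48-hour exposure, single concentration, 96-well plates; percent growth endpoint where 0 means no net growth. Active: below 10.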 Active and inactive are the calls of the source.
# Tested on: SK-MEL-2 melanoma
# Experiment: NCI-60 one-dose screen, 48 h (100 = growth as untreated, 0 = no growth, -100 = all killed)
# Conditions: 10 µM unless noted
# Experimental: Growth inhibition of the SK-MEL-2 human tumor cell line is measured as a screen for anti-cancer activity. Cells are grown in 96 well plates and exposed to the test compound for 48 hours. Compounds are tested at a single concentration, which is 10^-5 M for most compounds. The reported endpoint is percent growth (GI% or GIPRCNT), where numbers from 0 - 100% represent growth inhibition, and numbers from -100% - 0 represent cell death. For example, a value of 40 represents 60% growth inhibition. A value of 0 means no net growth occurred over the course of the experiment. A value of -40 indicates 40% of cells at the beginning of the experiment died by the end of the experiment. A value of -100 means all cells are dead at the end of the experiment.
# NCI-60 Human Tumor Cell Lines Screen was performed using the standard one-dose NCI protocol, which is described in more detail at https://dtp.cancer.gov/discovery_development/nci-60/default.htm.
# Compounds with GIPRCNT values below 10 were considered active. Activity score was based on GIPRCNT using the following formula: […]
# Score is 0 for GIPRCNT values of 100 or above, 50 for GIPRCNT values of 0, and 100 for GIPRCNT values of -100.
row,SMILES,growth
1,O=C(CN1N=C(c2ccc(F)cc2)CCC1=O)Nc1nc2ccccc2s1,92.7% (inactive)
2,COc1ccc(-c2cn(-c3ccc(Cl)cc3)c(=S)[nH]2)cc1OC,46.9% (inactive)
3,CNC(=O)c1cc(Oc2ccc3c(c2)sc2nc(-c4ccc(NC(C)=O)cc4)cn23)ccn1,45.2% (inactive)
4,COc1ccc(Nc2nc(SCC(C)C)nc(-c3ccc(F)cc3)c2C#N)cc1,72.4% (inactive)
5,C/C(=C\c1cnc(C)s1)[C@@H]1C[C@@H]2O[C@@H]2CCC[C@H](C)[C@H](O)[C@@H](C)C(=O)C(C)(C)[C@@H](O)CC(=O)O1,27.5% (inactive)
6,CC(/C=C/c1ccccc1)=N/NC(=O)c1ccncc1,106% (inactive)
7,COC(=O)CCc1n(Cc2ccc3ccccc3c2)c2ccccc2[n+]1Cc1ccc2ccccc2c1,-56.2% (active)
8,CC(=O)OCC1OC(OC2C(COC(C)=O)OC(OCCC[S-])C(OC(C)=O)C2OC(C)=O)C(OC(C)=O)C(OC(C)=O)C1OC(C)=O.[Au+].c1ccc(CN2[CH-]N(Cc3ccccc3)C(c3ccccc3)=C2c2ccccc2)cc1 (stereo not given),13.4% (inactive)
9,C#C[C@@]1(O)[C@@H](CO)O[C@@H](n2ccc3c(N)ncnc32)[C@@H]1O,-8.72% (active)
10,Oc1c(CCl)cc(Cl)cc1Cc1cc(Cl)cc(Cc2cc(Cl)cc(CCl)c2O)c1O,-16.6% (active)
11,CCOC(=O)c1cnn(-c2nc(-c3ccc(F)cc3)c(C#N)c(N3CCOCC3)n2)c1N,90% (inactive)
12,CC(C)(C)c1nc2c(s1)c1nc(N)ncc1c1ccc(NS(=O)(=O)c3c(F)cccc3F)c(F)c12,50% (inactive)
13,CSc1nc(-c2cccs2)c2c(N)[nH]nc2n1,104% (inactive)
14,CO[C@@]12C=C[C@@]34CCC(=O)N3c3ccccc3[C@@H](O1)C4C2,101% (inactive)
15,C[C@H](Oc1cc(-c2cnn(C3CCNCC3)c2)cnc1N)c1c(Cl)ccc(F)c1Cl,71.1% (inactive)
16,COc1cccc2c1-c1ccccc1C2=O,34.3% (inactive)
17,COCCOC(=O)COc1ccc(OC)cc1,120% (inactive)
18,Cc1c(C(=O)Nc2nc3ccccc3[nH]2)cnn1-c1ccccn1,105% (inactive)
19,CN(C)CSc1nc2ccccc2s1,101% (inactive)
20,Cc1ccc(C(=O)O)o1,96.1% (inactive)

row,SMILES,growth
1,COc1ccc(/C=C(/C(=O)N2CCCC2)c2cc(OC)c(OC)c(OC)c2)cc1,64.3% (inactive)
2,Nc1ccccc1NS(=O)(=O)c1ccc(Cl)cc1,93.7% (inactive)
3,CCCCCCCc1n(Cc2ccc3ccccc3c2)c2ccccc2[n+]1Cc1ccc2ccccc2c1,-74.9% (active)
4,C=C1C(=O)O[C@H]2[C@H]1CC/C(COC(=O)c1cc3ccccc3o1)=C\CC[C@@]1(C)O[C@@H]21,-34.7% (active)
5,CCCCCCN1C(=O)CN=C1Nc1ccc2cc3ccc(NC4=NCC(=O)N4CCCCCC)cc3nc2c1,79.9% (inactive)
6,COC(=O)/C=C/c1cc(OC(C)=O)c2c(c1)C(C(=O)OC)C(c1ccc(OC(C)=O)c(OC(C)=O)c1)O2 (stereo not given),25% (inactive)
7,CCCCCOC(=O)c1ccccc1O,111% (inactive)
8,COC(=O)/C=C1\SC(=Nc2cccc(OC)c2)N(CCc2c[nH]c3ccccc23)C1=O,60.8% (inactive)
9,C=C1C(=O)O[C@H]2[C@H]1CC/C(COC(=O)Nc1nc3ccccc3[nH]1)=C\CC[C@@]1(C)O[C@@H]21,68.1% (inactive)
10,Sc1cccc2cccnc12,21.5% (inactive)
11,C[C@@H]1C(=O)[C@@H]2C[C@@H](O)[C@@H](O)C[C@]2(C)[C@H]2CC[C@@]3(C)C(=C12)CC[C@@H]3[C@@](C)(O)[C@H](O)CCC(C)(C)O,108% (inactive)
12,OCCNc1nc(NCCO)nc(Nc2ccc(C3=NN(c4cc(Cl)cc(Cl)c4)C(c4ccc(C(F)(F)F)cc4)C3)cc2)n1 (stereo not given),45.9% (inactive)
13,N#Cc1c(-c2ccc(F)cc2)nc(N/N=C/c2c[nH]c3ccccc23)nc1N1CCOCC1,53.4% (inactive)
14,CC(=O)Nc1c(C(=O)Nc2ccccc2)sc2nc3c(cc12)C(OC(C)=O)CCC3 (stereo not given),89.8% (inactive)
15,CN1CC=C(c2cc(NC(=O)Nc3ccc(Oc4ccnc(NC(=O)C5CC5)c4)c(F)c3)cc(C(F)(F)F)c2)CC1,-42.8% (active)
16,COc1ccc(-n2cc(COc3ccc4c5ccnc(C)c5n(CC(C)C)c4c3)nn2)cc1,87.7% (inactive)
17,COc1cc(-c2nn(-c3ccc(Br)cc3)cc2CO)ccc1O,100% (inactive)
18,Cc1c(Br)cccc1NC(=O)c1sc2nc3c(cc2c1N)CN(Cc1ccccc1)CC3,25.5% (inactive)
19,O=C(NCc1ccccc1)c1ccc2c(c1)NC(=O)[C@@H]1CCCN21,99% (inactive)
20,COc1ccc(/C(=N\O)c2cc(C)c(OC)c(C)c2)cc1O,37.6% (inactive)

# From PubChem BioAssay (NCI)
